# Results as given in PubChem BioAssay (EPA / NIEHS).
# Calls of active or inactive are those of the source. Rule for the calls: active = hit-call score of the fitted dose curve at least 0.9, where 1 is the maximum; inactive = score below 0.9.
# Assay: IUF_NPC1a_proliferation_area_72hr: Leibniz Research Institute for Environmental Medicine (IUF) 72-hour Neural Progenitor Cell Proliferation Area Assay (NPC1a) (AID 2284208)
# Procedure: IUF_NPC1 is a cell-based, multiplexed assay that uses hNPC, a human primary neural progenitor cells, with measurements taken at 72 hours after chemical dosing in a 96-well plate. Human neural progenitor cells (hNPC) are generated from human fetal brain cortex at gestational week (GW) 16-19. Grown in suspension culture and under proliferative conditions (proliferation media and growth factors), these cells represent neural progenitor cell proliferation. In the NPC1 assay, hNPC's are exposed to the test compound for 72h. Cell proliferation is assessed as an increase in sphere area using automated phase contrast imaging and as incorporation of Bromodeoxyuridine (BrdU) during DNA synthesis using a luminescence-based cell proliferation ELISA. In parallel, the cell viability is assessed using an alamar blue viability assay and the cytotoxicity using a lactate dehydrogenase dependent membrane integrity assay.IUF_NPC1a_proliferation_area_72hr is one of 4 assay components measured from the IUF_NPC1 assay. It is designed to measure cell proliferation as assessed by an increase in sphere area over 72 h using automated phase contrast imaging.Data from the IUF_NPC1a_proliferation_area component was analyzed at the endpoint IUF_NPC1a_proliferation_area in the positive analysis fitting direction relative to DMSO as the negative control and baseline of activity. Using a type of growth reporter, gain or loss-of-signal activity can be used to understand cell proliferation effects.
# After the cell expansion period, the cells are cultured for up to four weeks in which they are passaged every week. Between one to three days after passaging, depending on the size chosen for passaging, spheres at a size of 0.3 mm are used in the assay. For the assessment of neural progenitor cell proliferation, the spheres are plated in poly-Hema coated 96-well U-bottom plates filled with proliferation medium containing growth factors (EGF and FGF). One 0.25 - 0.35 mm big sphere is plated in the middle of each well. Within 3 days NPCs proliferate and grow in size. Cultivation during the test method is performed at 37C and 5% CO2 at a pH of 7.2-7.6. As a positive control, spheres are cultivated in the absence of growth factors (EGF and FGF), which dramatically reduces proliferation. Exposure starts on the plating day (day 0) and is continued over three days, without chemical renewal, until the experiment is terminated. The assay is terminated by the assessment of cell viability, cytotoxicity, and proliferation by BrdU. All endpoints are generated from the same experimental run and from each well/sphere in the 96-well plate.
Compound,outcome,AC50
COP(N)(=O)SC (centres undefined),inactive,
CN(C)C(=S)SSC(=S)N(C)C,,67.2 µM (active)
CCCCOC(=O)c1ccccc1C(=O)OCCCC,inactive,
COC(=O)N(OC)c1ccccc1COc1ccn(-c2ccc(Cl)cc2)n1,,1.44 µM (active)
Cc1ccc(-c2c(Cl)nc(C#N)n2S(=O)(=O)N(C)C)cc1,,74.1 µM (active)
C=CC1(C)OC(=O)N(c2cc(Cl)cc(Cl)c2)C1=O (centres undefined),inactive,
N#Cc1nn(-c2c(Cl)cc(C(F)(F)F)cc2Cl)c(N)c1S(=O)C(F)(F)F (centres undefined),inactive,
CCOc1cc(Oc2ccc(C(F)(F)F)cc2Cl)ccc1[N+](=O)[O-],inactive,
CO/C=C(/C(=O)OC)c1ccccc1Oc1cc(Oc2ccccc2C#N)ncn1,,60.2 µM (active)
CCCCC(CC)COC(=O)c1ccccc1C(=O)OCC(CC)CCCC (centres undefined),inactive,
COP(=S)(OC)Oc1nc(Cl)c(Cl)cc1Cl,inactive,
CC(C)(C)c1ccc(CSc2cnn(C(C)(C)C)c(=O)c2Cl)cc1,,0.0126 µM (active)
CCOC(=O)CC(SP(=S)(OC)OC)C(=O)OCC (centres undefined),inactive,
CNC(=O)ON=CC(C)(C)SC,inactive,
